PubChem BioAssay (NCATS)
Where “and” joins values, the source holds several entries; their conditions need not be identical. Equal entries are not always repeated. Records with an inconclusive call do not appear. More than one record can exist for a structure, and the calls need not agree. Calls of active or inactive are those of the source. The call rests on the fitted dose curve; in most records, active means well fitted inhibition curve with a large enough effect; inconclusive means small, poorly fitted or top-dose-only effect; inactive means flat fitted curve, though single readings scatter.

Key:
Test in all cases: Cytotoxic Profiling of Annotated Libraries Using Quantitative High-Throughput Screening (AID 1296008); further: nearly all actives have a fitted effect of over 60% in size
Settings in all cases: Five cell lines viability, CellTiter-Glo ATP luminescence, 48-72 h; max response: stronger effect = lower value
CRL-7250 = normal cell line; tested on: CRL-7250
Summary of the method: (§1)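 Cytotoxicity was measured as CellTiter-Glo ATP luminescence, read after 10 min at room temperature. Compound treatment of the cells lasted 48 or 72 hr at 37 degrees Celsius in a qHTS format.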

HEK293 = tested on: HEK293
Summary of the method: as §1

HaCat = tested on: HaCat
Summary of the method: as §1

KB-3-1 = tested on: KB-3-1
Summary of the method: as §1
On the % scale 0 is the no-effect control and ±100 the full control effect; potency means the concentration at half of the fitted maximal effect.

CC(=O)Nc1ccc(OC[C@](C)(O)C(=O)Nc2ccc([N+](=O)[O-])c(C(F)(F)F)c2)cc1
inactive: max response (CRL-7250) -1.8% and -4.07% | max response (HEK293) -11.2% | outcome (HEK293) | max response (HaCat) -8.66% and -10.1% | max response (KB-3-1) -13.4% and 7.92%

Cc1ccccc1-n1c(Cn2cnc3c(N)ncnc32)nc2cccc(C)c2c1=O
active: Potency (CRL-7250) 833 nM | Potency (HEK293) 1480 nM | Potency (HaCat) 590 nM | Potency (KB-3-1) 1320 nM
inactive: outcome (HEK293) | max response (HaCat) -10.3% | max response (KB-3-1) 0.515%

C#C[C@]1(O)C=C[C@@H]2[C@@H]3CCC4=CC(=O)CC[C@@H]4[C@H]3CC[C@@]21CC
inactive: max response (CRL-7250) -4.4% | max response (HEK293) -3.75% | outcome (HaCat)

COC1=C[C@@H]2[C@@H]3Cc4ccc(OC)c(O)c4[C@]2(CCN3C)CC1=O
inactive: outcome (CRL-7250) | max response (HEK293) 1.05% and -3.7% | max response (HaCat) -2.22% | outcome (HaCat) | max response (KB-3-1) 1.47% | outcome (KB-3-1)

CC(C)NCC(O)c1ccc([N+](=O)[O-])cc1 (configuration not stated)
inactive: max response (CRL-7250) -2.22% | max response (HEK293) -8.6% | max response (HaCat) -38.9% | max response (KB-3-1) -11.6%

CC(C)(C)c1cc(C=C(C#N)C#N)cc(Br)c1O
inactive: outcome (CRL-7250) | max response (HEK293) -8.76% | max response (HaCat) 3.48%

CCCCCC[C@H]1C(=O)O[C@H](C)[C@H](NC(=O)c2cccc(NC=O)c2O)C(=O)O[C@@H](C)[C@@H]1OC(=O)CC(C)C
inactive: max response (HaCat) -16%
active: Potency (CRL-7250) 1480 nM | Potency (HEK293) 469 nM

CCNC(=O)C[C@@H]1N=C(c2ccc(Cl)cc2)c2cc(OC)ccc2-n2c(C)nnc21
active: Potency (CRL-7250) 1.32 µM and 1.3 µM | Potency (HEK293) 5170 nM
inactive: max response (HaCat) -10.8%

O=C(NCC1CCOCC1)c1cnc(Nc2ccc(Cl)cc2Cl)nc1C(F)(F)F
active: Potency (HEK293) 8200 nM
inactive: max response (CRL-7250) 4.29% and -22.6% | max response (HEK293) -4.23% | max response (HaCat) -8.57% and -14.9% | max response (KB-3-1) -20.4% | outcome (KB-3-1)

CO[C@H]1CCC(O[C@H]2C[C@H]([C@]3(C)CC[C@]4(C[C@H](O)[C@@H](C)[C@@H]([C@@H](C)C=C(C)C(=O)[C@H](C)C[C@H](C)C(=O)O)O4)O3)O[C@]3(O[C@@H]([C@H]4O[C@@](O)(CO)[C@H](C)C[C@H]4C)C[C@H]3C)[C@H]2C)O[C@H]1C (some centres not stated)
inactive: max response (HaCat) -21.4%
active: Potency (CRL-7250) 1050 nM | Potency (HEK293) 590 nM

CC(C)[C@]12O[C@H]1[C@@H]1O[C@]13[C@]1(O[C@H]1C[C@H]1C4=C(CC[C@@]13C)C(=O)OC4)[C@@H]2O
active: Potency (CRL-7250) 82 nM | Potency (HEK293) 7.3 nM | Potency (HaCat) 130 nM | Potency (KB-3-1) 65.1 nM

Clc1ccccc1C(c1ccccc1)(c1ccccc1)n1cccn1
inactive: outcome (CRL-7250) | max response (HEK293) -5.51% | max response (HaCat) -3.22% | max response (KB-3-1) 9.15%

CC[C@@]1(O)C(=O)OCc2c1cc1n(c2=O)Cc2cc3ccccc3nc2-1
active: Potency (CRL-7250) 418 nM | Potency (HEK293) 41.8 nM | Potency (HaCat) 46.9 nM | Potency (KB-3-1) 469 nM

CCCC[N+]1(C)[C@H]2CC(OC(=O)[C@H](CO)c3ccccc3)C[C@H]1[C@H]1O[C@H]12 (some centres not stated)
inactive: max response (CRL-7250) -3.26% | max response (HEK293) -1.83% | outcome (HaCat) | max response (KB-3-1) -2.74%

O=c1[nH]c2ccccc2n1C1CCN(Cc2ccc(-c3[nH]c4cc5ncnc5cc4nc3-c3ccccc3)cc2)CC1
inactive: outcome (CRL-7250) | max response (HaCat) 0.8% | outcome (KB-3-1)
active: Potency (HEK293) 18700 nM

CSCC[C@@H](NC(=O)[C@@H](Cc1ccccc1)NC(=O)CNC(=O)CNC(=O)[C@@H](N)Cc1ccc(O)cc1)C(=O)O
inactive: max response (CRL-7250) 2.24% | max response (HEK293) 3.52% | outcome (HaCat) | max response (KB-3-1) 3.04%

CCCCC(CC)COC(=O)c1ccccc1C(=O)OCC(CC)CCCC (configuration not stated)
inactive: max response (CRL-7250) -5.66% | outcome (HEK293) | outcome (HaCat) | max response (KB-3-1) -15.4%

O=[N+]([O-])c1c(Cl)c(Cl)cc(Cl)c1Cl
inactive: max response (CRL-7250) -4.27% | max response (HEK293) 4.07% | outcome (HaCat) | max response (KB-3-1) -18.1%

COc1cc([C@@H]2c3cc4c(cc3[C@@H](O)C3COC(=O)C32)OCO4)cc(OC)c1O (some centres not stated)
inactive: max response (HaCat) 3.35%
active: Potency (CRL-7250) 83.3 nM | Potency (HEK293) 37.2 nM | Potency (KB-3-1) 66.2 nM

Nc1c(Cl)c(Cl)c(Cl)c(Cl)c1Cl
inactive: max response (CRL-7250) -6.12% | max response (HEK293) -6.61% | max response (HaCat) -3.9% | max response (KB-3-1) -13%

C[C@]12CC[C@H]3[C@@H](CCC4=CC(=O)CC[C@@]43C)[C@H]1CC[C@H]2OC(=O)CCC1CCCC1
inactive: max response (CRL-7250) 2.84% | outcome (HEK293) | max response (HaCat) 4.09% | max response (KB-3-1) 9.03%
